From PubChem BioAssay AID489018 (Southern Research Specialized Biocontainment Screening …, 2010)
About 350 (15%) of roughly 2,300 compounds were called active. The rule behind the calls is not given here. The list is a sample of the results. Entries with a potency or affinity are not part of this list.

test: HepG2 cell cytotoxicity, dose response, cytotoxicity control for non-replicating M. tuberculosis project (AID 489018); details: series mostly up to 20 µM; viability: at the top concentration;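 note: HepG2 human liver cells; 100% = vehicle-treated cells and 0% = background signal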

| Structure (SMILES) | viability |
| --- | --- |
| O=C(NNC(=O)c1ccccc1F)c1ccc(-c2ccc(Cl)cc2)o1 | 104% [at 5 µM] (inactive) |
| COC(=O)c1cn(NC(=O)c2cnccn2)c(=O)c2ccccc12 | 75.4% (inactive) |
| CCOC(=O)c1cc(-c2c(Cl)cccc2Cl)no1 | 107% (inactive) |
| Cn1cnc([N+](=O)[O-])c1Sc1ccc([N+](=O)[O-])cc1 | 106% [at 5 µM] (inactive) |
| Clc1ccc(-c2ccc(CNCc3ccccn3)o2)cc1 | 96.1% (inactive) |
| Fc1ccc(-c2ccc(CNCc3ccccn3)o2)cc1Cl | 109% (inactive) |
| CCOC(=O)c1cc(COc2cc(Cl)cc(Cl)c2)on1 | 96.5% (inactive) |
| Cc1cccc(OCC(=O)NNC(=O)c2cc3ccccc3oc2=O)c1 | 111% (inactive) |
| O=C(COc1ccc2ccccc2c1)N/N=C/c1ccccn1 | 94.8% (inactive) |
| Cc1cc(C)n2[nH]c(=O)c(N=Nc3cccc(Cl)c3)c2n1 | 99.3% [at 5 µM] (inactive) |
| CN=C1S/C(=C\c2ccc(OCC(=O)OC)c(OC)c2)C(=O)N1C | 94% (inactive) |
| COc1cccc(OCCNC(=O)c2cc([N+](=O)[O-])cc([N+](=O)[O-])c2)c1 | 102% (inactive) |
| Cc1n[nH]c(C)c1CCOc1ccc(C(C)C)cc1 | 77.2% (inactive) |
| CC(C)c1ccc(OCC(=O)NNC(=O)c2cnccn2)cc1 | 97.1% (inactive) |
| O=C(COC(=O)c1ccc(O)cc1O)c1ccc2c(c1)OCO2 | 104% [at 5 µM] (inactive) |
| O=C1Nc2ccccc2/C1=C/C(=O)c1cccs1 | 103% (inactive) |
| O=C(NN=C(Cc1ccccc1)Cc1ccccc1)c1ccncc1 | 98.5% (inactive) |
| CCCCCn1c(=O)c2ccccc2n2c(CCl)nnc12 | 89.4% [at 5 µM] (inactive) |
| CC(C)(C)Nc1nc(NC(C)(C)C)nc(-n2ccnc2)n1 | 108% [at 5 µM] (inactive) |
| CN1/C(=C\C(=O)COC(=O)C2COc3ccccc3O2)C(C)(C)c2ccccc21 (stereo not given) | 105% [at 5 µM] (inactive) |
| Cc1cccc(-c2nnc3sc(-c4ccccc4C)nn23)c1 | 88.6% (inactive) |
| Cc1cc(C)cc(OC(=O)CCN2C(=O)c3ccccc3C2=O)c1 | 104% (inactive) |
| Cc1cc(N2CCC(C)CC2)nc(-n2nc(C)cc2C)n1 | 96.4% [at 5 µM] (inactive) |
| CCOc1ccc(Nc2cc(C)nc(-n3nc(C)cc3C)n2)cc1 | 79.6% (inactive) |
| Cc1cc(N2CCN(c3ccccc3)CC2)nc(-n2nc(C)cc2C)n1 | 92.3% [at 5 µM] (inactive) |

| Structure (SMILES) | viability |
| --- | --- |
| COc1ccc(/C=N/Nc2cc(C)nc(-n3nc(C)cc3C)n2)c(OC)c1 | 98.1% [at 5 µM] (inactive) |
| Cc1ccc(NC(=O)ON=C2CCCC2)cc1 | 75.1% (inactive) |
| Cc1cc(NC(=O)C2CCCCC2)n(-c2nc3ccccc3[nH]2)n1 | 117% [at 5 µM] (inactive) |
| O=C(OCn1nnc2ccccc2c1=O)c1cccs1 | 111% [at 5 µM] (inactive) |
| COc1cc(/C=N/NC(=O)c2ccncc2)ccc1OC(=O)c1cccc(F)c1 | 105% [at 5 µM] (inactive) |
| O=C(NCCCN1CCOCC1)c1c(O)c2cc(Br)cc(Br)c2[nH]c1=O | 75.9% (inactive) |
| CC(C)Cc1nnc(NC(=O)CCS(=O)(=O)c2ccc(Cl)cc2)s1 | 99.2% (inactive) |
| C=CCNc1nnc(Sc2ncccc2[N+](=O)[O-])s1 | 108% (inactive) |
| Cc1cccc(OC(=O)c2sc3ncn(C)c(=O)c3c2C)c1 | 97.7% (inactive) |
| COc1cccc(N2C(=O)NC(=O)/C(=C/c3ccc([N+](=O)[O-])s3)C2=O)c1 | 87.9% (inactive) |
| CCCc1nnc(NC(=O)c2cc3ccccc3oc2=O)s1 | 97.8% (inactive) |
| CCc1ccc(OCC(=O)Nc2ccncc2)c(Br)c1 | 93.6% [at 5 µM] (inactive) |
| O=C(Nc1nnc(C2=COCCO2)o1)c1ccc(Cc2ccccc2)cc1 | 99.9% (inactive) |
| O=C(CCS(=O)(=O)c1ccccc1)Nc1nnc(-c2ccco2)o1 | 90.4% (inactive) |
| Cc1ccccc1C(=O)Nc1nnc(-c2ccco2)o1 | 94.8% (inactive) |
| CC(C)(C)c1ccc(C(=O)Nc2nnc(C3=COCCO3)o2)cc1 | 93.6% [at 5 µM] (inactive) |
| Cc1ccsc1C(=O)OCC(=O)Nc1nnc(-c2ccccc2)o1 | 102% (inactive) |
| CCOc1ccc(C(=O)Nc2nnc(C3=COCCO3)o2)cc1 | 85.8% (inactive) |
| Cc1cc(C(=O)COc2cccc3cccnc23)c(C)n1C | 94.5% (inactive) |
| CN(O)/C=c1/ccc2c(n1)C(=O)C=CC=2 | 85.6% (inactive) |
| Cc1ccc(-c2cc(C(F)F)nc(S(C)(=O)=O)n2)cc1 | 106% (inactive) |
| CN1C(=O)NC(=O)/C(=C/c2ccc([N+](=O)[O-])s2)C1=O | 87.8% (inactive) |
| CC1Cc2cc(/C=C3/SC(=S)NC3=O)ccc2O1 (stereo not given) | 88% (inactive) |
| COc1ccc(S(=O)(=O)N(C(C)=O)c2ccc(OC(C)=O)c3ccccc23)cc1[N+](=O)[O-] | 96.7% (inactive) |
| Cc1ccccc1Nc1c(-c2ccccn2)nc2ccccn12 | 99.6% [at 5 µM] (inactive) |

| Structure (SMILES) | viability |
| --- | --- |
| O=C(CCN1CCOCC1)c1ccc(Br)cc1 | 85.7% (inactive) |
| O=c1[nH]c(O)c(/C=C2/C=CC(c3cc(Cl)ccc3Cl)=N2)c(=O)[nH]1 | 106% (inactive) |
| CCOC(=O)C1(O)CC(C)=NN1C(=O)c1cccc(Br)c1 (stereo not given) | 90.3% (inactive) |
| CCOC(=O)Cc1cc(=O)n2[nH]cc(-c3ccc(Cl)cc3)c2n1 | 85.6% (inactive) |
| CN(C)CCOc1nc(-c2ccccc2)nc2c1oc1ccccc12 | 107% [at 5 µM] (inactive) |
| COc1ccc(CN2C(=O)/C(=C/c3ccncc3)SC2=S)cc1 | 89.6% (inactive) |
| Cc1ccccc1OCC(=O)OCC(=O)c1ccc[nH]1 | 105% (inactive) |
| Cc1cc(CC(C)C)n(-c2nc3ccccc3c(=O)n2OCC(N)=O)n1 | 85% (inactive) |
| O=C1/C(=C/c2ccccn2)COc2ccccc21 | 96.3% (inactive) |
| Cc1ccc(OCC(=O)OCc2c(C)noc2C)cc1C | 107% (inactive) |
| COc1cc(N=c2ssnc2Cl)cc(OC)c1 | 101% (inactive) |
| COc1cc(OC)nc(-n2ncc(Br)c(Br)c2=O)n1 | 88.1% [at 5 µM] (inactive) |
| Cc1ccc(OCC(=O)Nc2ccc([N+](=O)[O-])cc2)cc1 | 96.2% (inactive) |
| Cc1ccc(NC(=O)COCC(=O)Nc2ccc(C)cc2)cc1 | 98.9% (inactive) |
| CC(=O)OCCNc1cc(SCc2ccco2)c2nonc2c1[N+](=O)[O-] | 95.5% (inactive) |
| CC(=O)OCCN(C)c1cc(SC(C)C)c2nonc2c1[N+](=O)[O-] | 97.2% (inactive) |
| Cc1cccc(Cc2cnc(NC(=O)C3=NCCN3)s2)c1 | 107% [at 5 µM] (inactive) |
| S=C1SCN(Cc2cccnc2)CN1Cc1ccccc1 | 97.6% (inactive) |
| O=C1N(c2ccc3c(c2)OCCO3)C(c2ccccc2)C1(F)F (stereo not given) | 98.1% (inactive) |
| COc1ccc(CNC(=O)c2cc3cccc(O)c3oc2=N)cc1 | 104% (inactive) |
| Clc1ccc(CN2C3=NCCCN3c3ccccc32)cc1 | 92.4% (inactive) |
| COc1ccccc1NC(=O)C(=O)/C=C(\O)c1ccccc1 | 96% (inactive) |
| COc1ccc(NC(=O)c2ccc(-c3ccc([N+](=O)[O-])cc3)o2)cc1OC | 88.5% (inactive) |
| O=C(Nc1nnc(C2=COCCO2)o1)c1ccc(F)cc1 | 110% [at 5 µM] (inactive) |
| Cc1nnc(NC(=O)c2ccc3ccccc3c2)o1 | 112% (inactive) |
